Screening data (PubChem BioAssay)
Hits are enriched below; roughly 1.6% of the tested compounds scored in any of these assays.
VLA-4 inh: inhibition in a human VLA-4 binding assay; inhibition, % (about 7 µM as worked out from the volumes in the protocol); hit rate 0.2% among 330,000; VLA-4 expressing cells, ligand binding flow cytometry; in the data active = inhibition above about 50%
PKA-R2B act: PKA-R2B complex activation | PKA-R2B holoenzyme dissociation, Cy5-IP20 fluorescence polarization; R2B truncated from residue 108, S112A mutant; 0% DMSO only, 100% 113 µM cGMP | AID 504700 | P22694+P31323 | activation, % at 11.4 µM | hit rate 0.079% among 340,000;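 active = activation above a cutoff set at the mean over all compounds plus 3 SD, cut at about 18% in these data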;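 note: higher means more holoenzyme dissociation and a rise in polarization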
CendR NRP1 mod: alters CendR peptide binding to human NRP-1; FAM-RPARPAR peptide binding to NRP-1, fluorescence polarization; inhibition, % at 25 µM; hit rate 0.85% among 360,000; O14786; AID 602438;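 active = inhibition or corrected inhibition above about 18%, plus a signal ratio from 0.5 to 1.5, limit read from the data, passing the limit was not always enough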
PKA-R1A act: activators of PKA-R1A complex | hit rate 0.083% among 340,000 | activation, % at 11.4 µM | P00514+P68181 | PKA-R1A dissociation, Cy5-IP20 fluorescence polarization; scaled: DMSO 0%, 113 µM cGMP 100%;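 active = percent activation above the mean of all tested compounds plus 3 SD, cut at about 19% in these data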;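 note: higher means more PKAc released from R1A so a rise in polarization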
ATG4B inh: inhibitors of human ATG4B cysteine protease; ATG4B cleavage of LC3-PLA2, NBD-HPC fluorescence, 1 h; Q9Y4P1; hit rate 0.51% among 340,000; inhibition, % at 8.33 µM; AID 504462
Target sequence (Q9Y4P1 whole entry, looked up): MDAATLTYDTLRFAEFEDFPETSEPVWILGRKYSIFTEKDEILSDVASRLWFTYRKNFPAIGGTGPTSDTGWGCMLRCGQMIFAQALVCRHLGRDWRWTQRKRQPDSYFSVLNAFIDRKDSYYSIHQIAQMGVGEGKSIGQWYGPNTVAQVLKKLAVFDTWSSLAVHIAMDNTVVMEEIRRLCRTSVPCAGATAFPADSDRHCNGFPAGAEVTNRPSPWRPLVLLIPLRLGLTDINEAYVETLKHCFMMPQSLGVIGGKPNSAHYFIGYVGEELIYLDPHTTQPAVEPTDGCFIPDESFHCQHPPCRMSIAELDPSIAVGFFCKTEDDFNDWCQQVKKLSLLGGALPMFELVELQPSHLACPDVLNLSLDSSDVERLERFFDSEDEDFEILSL
VLA-4 allo CP: human VLA-4 allosteric modulation in cherry picked compounds; shares compounds with VLA-4 inh; U937 cells, HUTS-21 LIBS mAb binding, flow cytometry; LDV ligand present at threefold Kd; inhibition, % at 6.7 µM; hit rate 2% among 1,300; AID 2813;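 note: 0% = ligand without compound and 100% = no ligand background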
Starred values were filed as active, the others as inactive; · = no result shown. Cut-off read from the data, not from the text of the source, unless noted: active = inhibition above about 40%; inactive = the rest.

SMILES	VLA-4 inh	PKA-R2B act	CendR NRP1 mod	PKA-R1A act	ATG4B inh	VLA-4 allo CP
CC(O)CC(=O)OC[C@]12CC[C@H]3[C@@](C)(CC[C@H]4C(C)(C)CCC[C@]34C)[C@@H]1CC(C1=CC(=O)OC1O)O2 (stereo partly drawn)	·	·	-146	·	·	·
c1ccc(-c2nn3cnnc3c3ccccc23)cc1	6	-4	6	-1	0	-3
CC(=O)c1ccc(N2CCN(C(=O)c3cc(S(=O)(=O)N4CCOCC4)ccc3C)CC2)cc1	36	5	11	-11	11	·
O=C(O)[C@H](Cc1ccccc1)NC(=O)N1CCC(Cc2ccccc2)CC1	3	-2	-3	12	0	·
Cc1ccc(NC(=O)C2CCN(C(=O)c3ccc(Cl)cc3)CC2)nc1	7	2	6	0	10	0
Cc1nonc1CN(C)C(=O)CC1C(=O)NCCN1Cc1ccc(F)c(F)c1 (stereo not drawn)	8	7	11	4	4	·
COC(=O)c1ccc(NC(=O)CN(c2ccc(C)cc2)S(=O)(=O)c2c(C)nn(C)c2C)cc1	4	-9	10	6	-8	4
Cc1nc(SC(C(N)=O)c2ccccc2)c(C#N)c(C)c1C (stereo not drawn)	14	·	4	·	25	·
CSc1ccc(C=NNc2ccc(S(=O)(=O)Nc3ccccc3C(=O)O)cc2[N+](=O)[O-])cc1	-1	2	-26	-4	-2	·
COc1c2occc2c(OC)c2c(=O)cc(C)oc12	51*	-7	7	-5	8	-5
O=C(COC(=O)/C=C/c1ccccc1[N+](=O)[O-])NCc1ccco1	0	-9	7	-6	6	·
COC(=O)c1ccccc1NS(=O)(=O)c1ccc(F)cc1	-6	4	-2	-6	7	·
O=c1c2[nH]c3cccc(Cl)c3c2ncn1CC1CCCO1 (stereo not drawn)	-21	2	-12	-4	31	9
Cc1cc(C=O)c(C)n1-c1sc2c(c1C(=O)O)CCCC2	52*	-1	-3	3	-1	3
CC(=O)N1CCc2c(sc(NC(=O)CCS(=O)(=O)c3ccccc3)c2C(N)=O)C1	-13	-4	23	3	-4	·
Cc1nn(-c2ccccc2)c(N2CCCC2)c1C=O	-3	7	-3	-2	2	·
COc1c2ccoc2cc2oc(C)cc(=O)c12	-9	12	-4	8	-9	·
COc1ccc([C@@]2(O)c3c(ccc(CC=C(C)C)c3O)NC(=O)[C@@H]2OC)cc1	0	0	-14	-13	-31	-10
CCOC(=O)c1ccc(N2C(=O)CC(N3CCOCC3)C2=O)cc1 (stereo not drawn)	5	-7	7	2	0	0
O=c1[nH]c(-[n+]2ccccc2)c(/C=N/NC([S-])=Nc2ccccc2)s1	-4	14	7	-13	1	·
COc1ccccc1C(=O)C1CCCN(C(=O)c2cnn(C(C)C)c2)C1 (stereo not drawn)	-4	-5	10	-4	15	·
O=C(Nc1cccc(/C=C/c2ccccn2)c1)c1cc(Cl)ccn1	-3	-2	-20	14	10	·
CCOc1ccccc1CN1CCNC(=O)C1CC(=O)NCCN1CCOC1=O (stereo not drawn)	33	0	0	-10	17	·
COc1cc(NS(=O)(=O)c2ccc(NC(C)=O)cc2)ncn1	8	-7	-1	-6	2	·
NC(=O)C1=C[C@H](c2ccc(C(F)(F)F)cc2)C[C@H](OCCCCO)O1	-8	6	11	3	-11	·
SMILES	VLA-4 inh	PKA-R2B act	CendR NRP1 mod	PKA-R1A act	ATG4B inh	VLA-4 allo CP
COc1ccc2c(-c3ccc(OCCN4CCCCC4)cc3)c(-c3ccccc3OC)sc2c1	·	-2	0	2	-4	0
COc1ccccc1CC(=O)OC(C)C(=O)Nc1ccc(S(=O)(=O)N2CCCCC2)cc1 (stereo not drawn)	54*	-4	2	-14	-14	0
COc1ccc(-c2cc(-c3nnc(COC(=O)c4ccncc4)o3)c3ccccc3n2)cc1OC	12	5	-8	-5	-20	·
CCN(CC)CC(=O)N1N=C(c2cccs2)CC1c1ccco1 (stereo not drawn)	10	-6	4	-11	5	·
CC(=O)Nc1cc(-c2ccccc2)cn2c(-c3cccc(C(C)=O)c3)cnc12	·	·	-27	·	·	·
COc1ccc(NC(=O)C2CCN(C(=O)c3ccc(OC)cc3)CC2)cc1	-14	-7	-8	9	-4	·
CC(=O)c1ccc(S(=O)(=O)N(C)CCCC(=O)N2CCN(c3ncccn3)CC2)cc1	5	16	-2	-1	-14	·
C=CCNC(=O)C1CC(=O)N(c2ccc(OCC(=O)Nc3ccccc3)cc2)C1 (stereo not drawn)	43	3	3	0	3	·
COCc1c(C(=O)OCC(=O)c2ccc[nH]2)oc2ccccc12	-15	-9	2	0	0	·
CCN(CC)C(=O)Cn1c(=O)oc2ccccc21	6	3	13	-1	-6	-13
COc1cccc(-c2sc3ccc(OC)cc3c2-c2ccc(OCCN3CCCC3)cc2)c1	·	-1	4	0	-8	12
CCCOc1ccc(-c2cc(C(=O)NCC3CCCO3)c3ccccc3n2)cc1 (stereo not drawn)	43	-6	3	1	14	-5
CCOC(=O)CNS(=O)(=O)c1cc(-c2nnc(Nc3ccc4c(c3)OCO4)c3ccccc23)ccc1C	61*	-7	7	-10	-1	23
COc1ccc(Cl)cc1NC(=O)C/C(C)=N/NC(=O)C(=O)NCc1ccccc1	3	-12	6	-10	-6	·
CC(C)c1ccccc1-n1c(SCC(=O)N2CCc3ccccc3C2)nc2ccccc2c1=O	55*	-7	-2	-8	8	8
O=C(O)c1cc(O)ccc1NC(=O)C(c1ccccc1)c1ccccc1	22	4	-11	1	-4	0
O=C(O)c1ccccc1C(=O)N(Cc1ccccc1)Cc1ccccc1	5	1	1	-2	2	·
Cc1ccc(NC(=O)CN(c2ccc(C)cc2)S(=O)(=O)c2cccc3nonc23)cc1	27	-11	-14	-7	6	0
CCOC(=O)C1(Cc2ccc(Cl)cc2)CCN(Cc2cnc(N)nc2)CC1	4	-5	0	0	-5	·
Cc1cc(C)nc(NC(=O)c2cccc(Cl)c2)n1	53*	12	2	-7	-10	-2
CCCN(C(=O)c1ccccc1N)c1c(C)n(C)n(-c2ccccc2)c1=O	-1	-4	7	-12	-15	-10
COc1ccccc1NC(=O)Nc1cnccn1	54*	5	-6	8	-6	0
CN1C(=O)C(C)(C)c2cc(S(=O)(=O)NCCc3ccc(Cl)cc3)ccc21	-7	4	2	-1	-10	-5
